This is a sample that favours compounds with a hit; in the whole collection about 0.78% have one here.
NCOA3 inh = human NCOA3 inhibition; Q9Y6Q9; HEK293 GAL4-SRC3 luciferase reporter, luminescence; inhibition, % at 3.6 µM; 360,000 tested, 0.17% active; AID 588352;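 active = inhibition above a per-campaign cutoff, the mean of all compounds plus 3 SD, cut at about 60% in these data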;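 also: 0% = DMSO-treated cells and 100% = gossypol-treated cells at 36 µM; higher means less SRC3-driven luciferase light from the GAL4 reporter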
LRH-1 inv ag = suppresses constitutive activity of human LRH-1. HEK293T StAR-luciferase reporter, LRH-1 transfected, 24 h. inhibition, % at 3.6 µM. 360,000 tested, 0.13% active. AID 602396;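 active = inhibition above the mean inhibition of all tested compounds plus 3 SD, cut at about 73% in these data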;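 also: 0% = DMSO wells and 100% = reporter-only cells lacking LRH-1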
NCOA2 inhibitor = inhibits human steroid receptor coactivator 2. Q15596. HEK293 GAL4-SRC2 luciferase reporter, luminescence. inhibition, % at 9 µM. 370,000 tested, 0.17% active. AID 651957;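 active = inhibition above the mean inhibition of all tested compounds plus 3 SD, set per campaign, cut at about 52% in these data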;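 also: 0% = DMSO treated cells and 100% = cells given Gossypol at 36 µM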
SRC1 inh = human NCOA1 inhibition. AID 588354. inhibition, % at 3.6 µM. HEK293 GAL4-SRC1 luciferase reporter, luminescence. 360,000 tested, 0.12% active;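 active = inhibition above the campaign mean plus 3 SD, with each screening campaign given its own cutoff, cut at about 60% in these data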;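 also: 0% = DMSO treated cells and 100% = gossypol at 36 µM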
LMP1 NFkB inh = Epstein-Barr LMP1 NF-kappaB reporter inhibition. LMP1-induced NF-kappaB luciferase reporter cells, luminescence. inhibition, % at 12.5 µM. 350,000 tested, 0.69% active. AID 504558; in the data active = inhibition above about 41%;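 also: 0% = neutral control wells and 100% = reference inhibitor control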
An asterisk follows results filed as active; x = no result given; ! = a repeat was not active.

SMILES	NCOA3 inh	LRH-1 inv ag	NCOA2 inhibitor	SRC1 inh	LMP1 NFkB inh
Cc1nnc(N2CCCC(C(=O)Nc3cc(F)ccc3F)C2)c2nn(-c3ccccc3)c(C)c12 (configuration not stated)	28	17	x	1	55*
CCn1c2ccccc2c2cc(/C=N/n3cn[nH]c3=S)ccc21	4	42	6	20	80*
COc1cccc(-c2cn3nc(C)c(C)nc3n2)c1	-63	-156	-24	-167	6
COC(=O)[C@]12CCCCC=C1N(Cc1ccc(OC)cc1)C(=O)[C@@H]2CC(=O)N1CCC(c2ccccc2)CC1	x	x	-2	x	x
c1ccc(-c2noc(-c3ccc4ccccc4c3)n2)nc1	56	20	x	30	82*
COc1cccc(COC(=O)C2CCN(S(=O)(=O)c3ccc(C)cc3)CC2)c1OC	11	14	-7	-3	-7
Nc1ccc(OC(=O)Nc2ccc(O)cc2)cc1	15	10	77*	-4	29
O=C(NCc1ccccc1)c1ccc(N2CCC3(CC2)CC(c2ccccc2)=NO3)c([N+](=O)[O-])c1	2	0	8	-5	13
Cc1ccc(/C=N/NC(=O)c2cc(-c3ccccc3)nc3ccccc23)o1	3	12	-1	21	54*
Cc1ccsc1/C=N\NC(=O)c1ccc2c(c1)OCO2	-94	-122	-57	-129	5
O=[N+]([O-])c1cccc(NCCCN2CCC(C(O)(c3ccccc3)c3ccccc3)CC2)c1	x	x	-9	x	x
CC(=O)OCC1=C[C@@H]2OC(=O)C3=CO[C@@H](O[C@@H]4O[C@H](CO)[C@@H](O)[C@H](O)[C@H]4O)[C@H]1[C@@H]32	4	23	11	-4	-1
COc1ccccc1-n1c(-c2ccccc2)c[n+]2c1CCc1ccccc1-2	74*!	66	6	51	-3
COc1ccc2c(c1)CN1C(=O)N(Cc3ccccc3)S(=O)(=O)CC21 (configuration not stated)	x	x	17	x	x
N#Cc1c(NC(=O)CSc2ncn[nH]2)sc2c1CCCCC2	49	53	84*	36	36
CCCCCCCCC[n+]1cccc2c3ccccc3ccc21	71*	96*	x	58	48*
Oc1ccc(N=Nc2ccc3c(c2)OCCO3)c(O)c1	19	-73	38	-15	39
CSCC[C@@H](C(=O)Nc1ccc2c(c1)OCCO2)N1Cc2ccccc2C1=O	-28	-7	-16	-17	-7
CCCCCCC(=O)N(O)C1CC(=O)N(c2ccc(Br)cc2)C1=O (configuration not stated)	3	5	22	16	43*
CCN(CC)c1ccc(C=Nn2c(-c3cc(C)[nH]n3)n[nH]c2=S)cc1	x	x	-17	x	x
CCN(CC)CCCNC(=O)CC1Oc2ccccc2NC1=O (configuration not stated)	x	x	-15	x	x
O=C(CN1C(=O)c2ccccc2S1(=O)=O)c1ccc2c(c1)OCCCO2	93*	93*	93*	93*	86*
CNc1ncnc2c1ncn2[C@@H]1O[C@H](CO)[C@@H](O)[C@H]1O	-12	1	-23	-27	55*
c1ccc2sc(SCSc3nc4ccccc4s3)nc2c1	1	-45	-23	-51	-22
CCOc1ccc(C(=O)N2CCCC2)cc1	-1	15	2	11	-10
SMILES	NCOA3 inh	LRH-1 inv ag	NCOA2 inhibitor	SRC1 inh	LMP1 NFkB inh
O=C(N/N=C\c1ccc(-c2ccccc2[N+](=O)[O-])o1)C1COc2ccccc2O1 (configuration not stated)	18	24	8	0	2
O=C(CSc1nnc(-c2ccccc2)o1)Nc1ccccc1F	-39	-77	24	-72	53*
CCc1ccn2cc(-c3ccc4c(c3)OCO4)nc2c1	22	-70	40	-33	72*
COCCn1c(C)cc(C(=O)COC(=O)c2cc3c(s2)CCC3)c1C	-17	6	-14	9	-12
O=C(Nc1nc2ccccc2[nH]1)c1cccc(F)c1	-110	-78	-12	-97	0
CCn1c(=O)n(CC(=O)N2CCN(c3ccc(F)cc3)CC2)c(=O)c2ccccc21	x	x	-10	x	x
Nc1cccc(CN2CCCC2)c1	15	9	-3	13	13
C=C1CCC2C(C)(C)CCC[C@]2(C)[C@H]1CC1=C(O)C(=O)C(CO)=CC1=O (some centres not stated)	x	x	62*	x	x
CC(=O)NC(c1ccccc1)c1cc(Cl)c2cccnc2c1O (configuration not stated)	34	25	16	27	35
Cc1ccccc1NC(=O)CN1CCN(c2nc(-c3ccccc3)cs2)CC1	x	x	-8	x	x
O=C(CS(=O)c1ccc(C(F)(F)F)cc1[N+](=O)[O-])Oc1ccccc1 (configuration not stated)	9	-18	-5	2	-13
Cc1scc(C(=O)N/N=C/c2ccc([N+](=O)[O-])o2)c1C	-1	49	71*	14	5
COc1ccc(CNC(=O)COC(=O)c2cc(-c3ccc(Cl)s3)nc3ccccc23)cc1	83*	-19	4	-23	-6
O=c1cc(-c2ccccc2)oc2c1ccc1ccccc12	x	x	-15	x	x
COc1ccc(S(=O)(=O)NCC(c2cccnc2)N2CCN(c3ccccc3)CC2)cc1C (configuration not stated)	14	22	-2	-4	7
COc1ccc(-c2ccnc3cc(C(=O)O)nn23)cc1	18	-13	13	-6	57*
COc1ccc2c(c1)c(CC(=O)Nc1nnc(C3CC3)s1)c(C)n2C(=O)c1ccc(Cl)cc1	15	-13	29	-12	48*
C(=N\Nc1nc2ccccc2[nH]1)/c1ccc2c(c1)OCCO2	-58	-157	-7	-86	-1
CC(=O)N(/N=C1\Sc2ccccc2C1=O)c1ccc(C)cc1C	64*	63	26	54	14
COCCn1c(SCc2ccc(C(=O)OC)o2)nnc1-c1c[nH]c2ccccc12	6	-5	-10	12	47*
Cc1cc(/C=C2\SC(=S)N(Cc3ccco3)C2=O)c(C)n1-c1cccnc1	-39	-11	-44	-23	-19
CN1C2CCC1/C(=C\c1ccc(F)cc1)C(=O)/C2=C/c1ccc(F)cc1	2	7	13	14	-74
CN=C1S/C(=C\c2ccc(O)c(Br)c2)C(=O)N1C	-24	14	-21	-35	45*
CCCCCn1nnnc1C1(C)CCSCC(=O)N1Cc1ccco1 (configuration not stated)	x	x	11	x	x
NC(=S)NN=C1c2cc(OCCN3CCOCC3)ccc2-c2ccc(OCCN3CCOCC3)cc21	55	75*	34	73*	-5
SMILES	NCOA3 inh	LRH-1 inv ag	NCOA2 inhibitor	SRC1 inh	LMP1 NFkB inh
COc1cccc(CNC(=O)[C@H]2CCCN2C(=O)[C@H]2CCCN2C(=O)N2CCOCC2)c1	x	x	-8	x	x
CCN(C(=O)COC(=O)c1ccc(Sc2ncn[nH]2)c([N+](=O)[O-])c1)c1ccccc1C	x	x	-10	x	x
CCCCCN(C(=O)CCc1cn(CCCCC)c2ccccc12)c1ccc(Oc2cccnc2)cc1	x	x	-1	x	x
C[n+]1ccc(/C=C/c2ccccc2O)c2ccccc21	22	8	23	5	13
Cc1ccc(N(C(=O)CNC(=O)c2ccco2)C(C(=O)NC2CCCCC2)c2cccnc2)cc1C (configuration not stated)	1	1	-23	1	3
COc1cc2nc(NC(=O)c3ccco3)sc(=O)c2cc1OC	8	-9	30	-4	42*
